HCMV antiviral: inhibitors of human cytomegalovirus. activity change, negative = inhibition, % at 57.5 µM. HFF cells, HCMV-luciferase reporter, 72 h; stronger effect = lower value. 4.5% of 410,000 active. AID 1259415; in the data active = activity change below about -60%; inconclusive = no clear call, values can overlap the other calls; inactive = above about -39%
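Cell-based, HFFs, 1000 cells/well, 16 h 37C; cpds in DMSO + HCMV-luc, MOI 1 PFU/cell; 72 h 37C; OneGlo luminescence after 5 min RT; norm. to buffer vs Salinomycin 10uM.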
LASV entry inh: Lassa virus entry inhibition | Lassa virus pseudotype entry inhibition, cell reporter | 1.2% of 300,000 active | AID 540256 | Potency, µM (top dose mostly 37.9 µM), for inactives: top-dose activity change, negative = inhibition, usual class: inhibitors; calls by dose curve; tested in HEK293 cells; note: potency is the fitted concentration of half-maximal effect; nearly all actives have a fitted effect of over 50% in size
HCV inh: HCV inhibition | Huh7.5.1 HCVcc-Cre infection, luciferase reporter, 44 h | Potency, µM (doses to about 41.8 µM), without a hit: at the top dose activity change, negative = inhibition, usual class: inhibitors | 3.4% of 340,000 active; note: potency is the fitted concentration of half-maximal effect
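Whole-lifecycle infectious HCVcc-Cre system; cells 1,000/well, compound then virus (~0.5 moi) added 4 h after plating, 44 h culture. Luciferase read 15 sec following 15 min substrate incubation, room temp.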
MARV entry inh: Marburg virus entry inhibition. Marburg virus pseudotyped entry inhibition, cell reporter. Potency, µM (series often up to 37.8 µM), for the others: top-dose activity change, negative = inhibition, actives largely listed as inhibitors. 1.8% of 300,000 active; calls by dose curve; tested in HEK293 cells; note: potency is the fitted concentration of half-maximal effect
Pf growth 96h: inhibits malaria parasite growth, 96 h | P. falciparum luciferase reporter growth, 96 h | Potency, µM (doses to about 28.7 µM), for the others: at the highest dose activity change, negative = inhibition, most hits filed as inhibitors | 6.9% of 320,000 active | AID 504834; note: potency is the fitted concentration of half-maximal effect
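Parasite growth measured via integrated firefly luciferase reporter in P. falciparum. Infected erythrocytes at 2% hematocrit, 0.05% parasitemia final were treated 96 hours at 37 C under 5% CO2, and luminescence was read.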
Pf growth 48h: inhibits P. falciparum growth in the first generation, 48 h | P. falciparum luciferase growth in erythrocytes, 48 h | Potency, µM (top dose mostly 28.7 µM), for the others: at the highest dose activity change, negative = inhibition, most hits filed as inhibitors | 5.9% of 310,000 active | AID 504832; note: potency is the fitted concentration of half-maximal effect
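Parasite viability was followed by luminescence of a genomically integrated firefly luciferase. Cultures held 0.1% parasitemia at 2% hematocrit (final), incubated under 5% CO2 at 37 C.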
* marks the source's active call; other numbers are inactive results; i = inactive; ? = inconclusive; / = not tested or not shown; + = active, no number; [ ] = remark or other dose. Sampled rows, rich in hits. Any-hit rate of the full collection: about 14%. Unless noted, calls come from the whole dose curve; as a rule, active = well fitted inhibition curve with a large enough effect; inconclusive = small, poorly fitted or top-dose-only effect, or another doubt; inactive = no such curve, though single readings can be large or run the other way. % is set by controls: 0 for no effect and ±100 for the full control effect.

SMILES	HCMV antiviral	LASV entry inh	HCV inh	MARV entry inh	Pf growth 96h	Pf growth 48h
CCCCN1C(=O)c2[nH]nc(-c3ccccc3O)c2C1c1ccc(OCc2ccccc2)cc1 (stereo not drawn)	-108*	?	/	?	/	/
CCc1nc(NCCCN2CCOCC2)c2oc3ccccc3c2n1	-12	-1%	-10%	6%	5.9µM*	?
CCCCCCSc1ccc(-c2nc3ccccn3c2NCCCC)cc1	17	/	?	/	?	?
O=C(Cc1ccc(NC(=O)C2CCCN(C(=O)c3ccccc3)C2)cc1)Nc1cccc(C(=O)N2CCCCC2)c1 (stereo not drawn)	-25	/	/	/	/	/
CCCCCc1nc2c(c(=O)c3ccccc3n2C)c(=O)n1C1CCCCCC1	?	16µM*	?	?	12µM*	?
CC(C)CN(C(=O)COC(=O)c1ccc(-c2ccccc2)cc1)C1CCS(=O)(=O)C1 (stereo not drawn)	-4	-2%	-21%	13%	-27%	?
Cc1ccc(OCC(=O)N/N=C\c2ccc(C)o2)c([N+](=O)[O-])c1	1	-14%[46.1 µM]	-6%	?	5.9µM*	0%
O=C(NC1CC(=O)N(c2cccc(F)c2)C1)c1ccc(S(=O)(=O)N2CCCCC2)cc1 (stereo not drawn)	?	-2%[46.1 µM]	/	/	/	/
CCOc1cc(CNCCO)cc(Br)c1OCc1ccc(Cl)cc1Cl	2	-24%	?	?	-21%	8.3µM*
CC(C(=O)NC(C)(C)C)n1c(C(c2ccccc2)c2ccccc2)nc2ccccc21 (stereo not drawn)	-24	/	/	/	/	/
Cc1ccc2c(CN(Cc3ccccc3)Cc3ccccc3)cc(=O)oc2c1	0	/	/	?	/	/
O=C1C=CC2(O[C@H](c3ccccc3)[C@@H](c3ccccc3)O2)[C@H](Sc2ccccc2O)C1	-100*	6.3µM*	?	?	/	/
CCOC(=O)c1cc(-c2ccccc2)n(-c2cccc(C(=O)NC(C)CC)c2)c1C (stereo not drawn)	?	-16%[46.1 µM]	/	/	/	/
Cc1ccc(-c2noc(CCC(=O)NC3CCCc4ccccc43)n2)cc1 (stereo not drawn)	-28	?	-22%	-24%	1.7µM*	-23%
Cc1ccc(-c2nnc(-c3ccccc3)c(N3CCOCC3)n2)cc1	-3	-22%	11µM*	?	?	-1%
C/C=C(\C)C(=O)Nc1cccc(C2=NOC3(C2)C[C@@H](C(N)=O)N(C(=O)/C(C)=C/C)C3)c1 (stereo partly drawn)	-68*	/	6%	/	-2%	45%
CCOc1ccc(OCC(=O)Nc2nccs2)cc1	/	?	-2%	?	3%	-60%
O=C(C1COc2ccccc2O1)N1CCCCC1 (stereo not drawn)	31	/	8%	/	-7%	14%
O=C1c2ccncc2C(=O)N1CO	14	14%	1%	?	10µM*	-7%
CCC(=O)c1ccc(OCC(O)Cn2c(C)nc3ccccc32)cc1 (stereo not drawn)	-62*	?	?	6.3µM*	14%	-3%
COc1cc(C(=O)n2nc(C)c(Sc3ccc(Cl)cc3)c2C)cc(OC)c1OC	-5	-1%[46.1 µM]	/	2%[46.1 µM]	/	/
CCCCn1c(N)c(N(CC(C)C)C(=O)C2CC(=O)N(c3ccc(C)cc3)C2)c(=O)[nH]c1=O (stereo not drawn)	-89*	1%	3%	-10%[46.1 µM]	-1%	?
COc1cc(-c2nc(C(=O)NC3CCN(Cc4ccccc4)CC3)cc3c2[nH]c2ccccc23)cc(OC)c1OC	/	/	?	/	2.1µM*	?
CC1(c2nnnn2Cc2ccccc2)CCC(=O)N1CCCn1ccnc1 (stereo not drawn)	-14	/	/	/	/	/
CC(=O)NC(NC(=S)Nc1cccc(Br)c1)C(Cl)(Cl)Cl (stereo not drawn)	17	9%	-2%	-18%[46.1 µM]	?	?
SMILES	HCMV antiviral	LASV entry inh	HCV inh	MARV entry inh	Pf growth 96h	Pf growth 48h
Cc1cccc(/N=C2/NC(=O)C(Cc3ccccc3)S2)n1 (stereo not drawn)	-14	/	18%	/	-14%	33%
CC[C@@H]1/C=C(\C)C[C@H](C)C[C@H](OC)[C@H]2O[C@@](O)(C(=O)C(=O)N3CCCC[C@H]3C(=O)O[C@H](/C(C)=C/[C@@H]3CC[C@H](Cl)[C@H](OC)C3)[C@H](C)[C@@H](O)CC1=O)[C@H](C)C[C@@H]2OC	/	/	/	/	-4%	-6%
Cc1ccc(-c2[nH]nc3c2C(c2ccccc2OC(=O)N2CCOCC2)C(C#N)=C(N)O3)cc1 (stereo not drawn)	0	21%[14.3 µM]	/	5%	10µM*	?
Cc1nc(N)nc(Cl)c1Cc1ccc(Cl)cc1	-61*	-9%[46.1 µM]	15%	?	-13%	?
Cc1ccc(NS(=O)(=O)c2ccc3nc(-c4ccccc4)[nH]c3c2)c(Cl)c1	-16	-8%[46.1 µM]	/	-2%[46.1 µM]	/	/
CCOC(=O)c1c(S(=O)(=O)N2CCCC(C(=O)NCc3ccc(Cl)cc3)C2)c(C)n(C)c1C (stereo not drawn)	-11	1%[46.1 µM]	/	/	/	/
COc1ccccc1/C=C/C=N/Nc1cccc(C(=O)O)c1	116	5µM*	-22%	?	i	247%
COCC(=O)N1CCCCN2[C@H](C1)[C@H](c1ccc(C#Cc3ccccc3)cc1)[C@@H]2CO	20	/	/	/	/	/
O=C(NCCc1ccc(Cl)cc1)C1CCN(C(=O)c2sccc2-n2cccc2)CC1	-8	-23%	8.9µM*	?	29%	/
COCCNC(=O)C(C)(C)n1cc(-c2ccc(OC)c(OC)c2)cn1	5	/	/	/	/	/
Cc1ccccc1-n1c(=O)cc(NCc2ccc3c(c2)OCO3)[nH]c1=O	-5	11%	6%	21%	?	9.3µM*
C=C(CCN1C=C(C(C)=O)C(c2ccccc2)NC1=O)c1ccc(OC)cc1 (stereo not drawn)	/	/	/	12%[14.2 µM]	/	/
Cc1ccc(C)c(C(=O)CN2C(=O)NC3(CCCCCC3)C2=O)c1	-8	9%	-17%	15%	0%	?
Oc1c(Br)cc(Br)c2cccnc12	20	/	?	/	9.5µM*	?
S=C(Nc1ccc(Oc2ccccc2)cc1)N1CCOCC1	-26	-19%	-24%	-2%	1.2µM*	20%
O=C(c1ccccc1F)N1CCN(S(=O)(=O)c2ccc3ccccc3c2)CC1	-39	/	-25%	/	-7%	15%
O=C(Nc1cc(S(=O)(=O)Nc2ccccc2Cl)ccc1O)c1cc2c(s1)CCCC2	-35	/	-6%	/	0%	182%
Cc1oc2c(c1C(=O)NCc1cccnc1)C(=O)c1ccccc1C2=O	/	/	1.6µM*	/	0.15µM*	?
c1ccc(CN2CCC3(CCCc4ccccc43)CC2)cc1	-7	?	?	6.3µM*	?	?
Cc1ccccc1-n1c(=O)cc(NCC2CCCO2)[nH]c1=O (stereo not drawn)	1	-5%	17%	26%	6.6µM*	-6%
CCc1cc2c(C)cc(C)cc2nc1SCC(=O)Nc1cc(C)on1	-4	?	?	14%[46.1 µM]	-5%	-8%
CCc1cc(-c2[nH]ncc2-c2ccc([N+](=O)[O-])cc2)c(O)cc1OC	/	/	?	/	-29%	4.7µM*
COc1ccc(Cl)cc1S(=O)(=O)N(C)CC(=O)N1CCCC1	-9	/	12%	/	5.9µM*	5%
O=C(NCc1ccc(F)cc1)C(=O)NCC1OCCN1S(=O)(=O)c1cc(F)ccc1F (stereo not drawn)	27	/	/	/	/	/

Screens from PubChem BioAssay.
